Screening data as filed in PubChem BioAssay.
A selection: hits, their analogues and other compounds. The true share with any hit is near 3.9%.
GALK inh: inhibitors of human galactokinase | P51570 | Purified GALK, Kinase-Glo residual ATP luminescence | Potency, µM (titrated, usually from 57.5 µM), actives largely listed as inhibitors | hit rate 0.007% among 270,000 | AID 1868
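Quantitative HTS: GALK 5 nM, ATP 35 uM, galactose 100 uM, 1 h room temperature, then luciferase-based ATP detection.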
D1 PAM: human D1 dopamine receptor positive modulation. P21728. HEK293 TREx D1 cells, calcium flux, dopamine EC20 potentiation. potentiation, % at 10 µM. hit rate 0.036% among 360,000. AID 504651; in the data active = potentiation above about 30%
D1 agonist: human D1 receptor agonism. hit rate 1% among 360,000. HEK293 T-REx D1 cells, calcium flux, agonist mode. activation, % at 2 µM. P21728. AID 504660; in the data active = activation above about 30%
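Inducible HEK293 T-REx D1 cells, force-coupled to calcium signalling, were plated at 4000 cells/well with tetracycline and held overnight at 30 C. After no-wash calcium dye loading, compound-evoked calcium rise over 180 s flagged agonists.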
D1 antag: human D1 dopamine receptor antagonism | hit rate 3.2% among 360,000 | HEK293 TREx D1 cells, calcium flux, dopamine EC80; active compounds read low | P21728 | activity change, negative = inhibition, % at 10 µM; in the data active = activity change below about -30%
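Tetracycline-induced HEK293 Trex D1 cells, force-coupled to calcium, dye-loaded; compounds added and read 180 s, then EC80 dopamine added and calcium flux tracked kinetically another 180 s.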
Eya2 phos inh: blocks the phosphatase activity of human Eya2. Potency, µM (titrated, usually from 76.9 µM), most hits filed as inhibitors. hit rate 0.006% among 330,000. recombinant Eya2, OMFP fluorescence dephosphorylation (OMFP is methylfluorescein phosphate). O00167
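Eya2 (0.2 uM) preincubated 10 min at ambient with compound, then OMFP substrate added at 50 uM; 10 min reaction in 50 mM HEPES pH 7.5, 50 mM NaCl, 5 uM MgCl2, 0.05% BSA, 1 mM DTT. Fluorescence read at Ex 485/Em 525 nm.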
USP2a block: blocks human ubiquitin-specific protease USP2a | Potency, µM (highest dose often 38.3 µM), usual class: inhibitors | USP2 core, Ub-CHOP2 coupled fluorogenic reporter, 485/531 | O75604 | hit rate 0.01% among 330,000
Target sequence (O75604 whole entry, looked up): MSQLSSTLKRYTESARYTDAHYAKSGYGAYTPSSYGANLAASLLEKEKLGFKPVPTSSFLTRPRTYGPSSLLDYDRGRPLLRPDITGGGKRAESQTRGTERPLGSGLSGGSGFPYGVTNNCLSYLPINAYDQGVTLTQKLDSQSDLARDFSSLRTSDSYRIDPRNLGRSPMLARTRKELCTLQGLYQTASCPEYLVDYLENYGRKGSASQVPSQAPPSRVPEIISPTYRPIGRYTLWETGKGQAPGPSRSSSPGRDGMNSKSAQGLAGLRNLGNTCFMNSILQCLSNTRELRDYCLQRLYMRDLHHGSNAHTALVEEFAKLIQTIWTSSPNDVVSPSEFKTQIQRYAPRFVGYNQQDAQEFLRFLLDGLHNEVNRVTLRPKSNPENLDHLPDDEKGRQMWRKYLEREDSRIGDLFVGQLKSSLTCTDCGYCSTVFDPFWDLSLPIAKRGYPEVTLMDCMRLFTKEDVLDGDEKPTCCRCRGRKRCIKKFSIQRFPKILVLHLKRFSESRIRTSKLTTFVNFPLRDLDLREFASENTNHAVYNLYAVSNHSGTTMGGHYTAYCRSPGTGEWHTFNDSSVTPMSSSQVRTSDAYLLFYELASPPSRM
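Cell-free coupled assay: 10nM USP2 core preincubated 30min RT with compound in Tris-HCl pH 8.0/CaCl2/CHAPS buffer, then 25nM Ub-CHOP2 and 25nM reporter substrate; fluorescence (Ex 485/Em 531) read after 60min RT, normalized to NEM inhibition, concentration-response curves fitted.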
Each line names hits and unclear results; the compound was inactive in the other large screens. Unless noted, calls follow the shape of the dose curve; as a rule, active = well fitted inhibition curve with a large enough effect; inconclusive = small, poorly fitted or top-dose-only effect, or effect the other way; inactive = flat fitted curve, though single readings scatter.

O=C(OCCN1CCN(C2=NS(=O)(=O)c3ccccc32)CC1)c1ccccc1F	D1 antag -31.9
COc1cc(CN2CCN(S(=O)(=O)c3ccc(NC(C)=O)cc3)CC2)cc(OC)c1OC	none (no result: GALK inh, Eya2 phos inh, USP2a block)
CCOC(=O)c1ccc(NC(=S)Nc2cccc(C)n2)cc1	none
COc1ccc(OCCn2c(=N)n(CCO)c3ccccc32)cc1	none
O=C(NCCc1csc(-c2ccccc2)n1)c1cccs1	D1 antag -60
CCOc1ccc(Cl)cc1C1CC(=O)Nc2cc(OC)c(OC)c(OC)c21 (configuration not stated)	none (no result: GALK inh, Eya2 phos inh, USP2a block)
O=C(CCC(=O)N1CCSc2ccccc21)Nc1cccc(F)c1	D1 antag -31, Eya2 phos inh inconclusive (no result: GALK inh)
Cc1ccc(CN2CCNC(=O)C2CC(=O)N(C)C2CCOCC2)cc1 (configuration not stated)	D1 antag -33
O=S(=O)(NCCc1ccc(Cl)cc1)c1ccc(N2CCCCS2(=O)=O)cc1	D1 antag -35 (no result: GALK inh, Eya2 phos inh, USP2a block)
Cc1ccc2[nH]cc(C(c3ccccc3)c3ccc(C)s3)c2c1 (configuration not stated)	none (no result: GALK inh, Eya2 phos inh, USP2a block)
Cc1c(C(=O)NCc2ccccc2)sc2nc3n(c(=O)c12)CCCCC3	D1 agonist 45 (no result: GALK inh, Eya2 phos inh, USP2a block)
CCn1c(=O)c2cc(C(=O)N3CCN(c4cccc(Cl)c4)CC3)sc2c2ccccc21	none (no result: GALK inh, Eya2 phos inh, USP2a block)
Cc1ccc(-c2nc3cccnc3s2)cc1NC(=O)C(C)C	D1 agonist 30 (no result: GALK inh, Eya2 phos inh, USP2a block)
CC(=O)c1cccc(NC(=O)c2sc3nc4n(c(=O)c3c2C)CCCC4)c1	none
O=C(Nc1ccc(N2CCOCC2)cc1)c1ccc(Br)o1	none
CCCCCCc1cc2cc(-c3nnc(-c4ccccc4OC)o3)c(=O)oc2cc1O	D1 agonist 303, USP2a block inconclusive
O=C(c1ccccc1)c1ccc(NCCCn2ccnc2)c([N+](=O)[O-])c1	D1 antag -35
CCCc1ccc(Oc2cn[nH]c2-c2ccc(O)c(C)c2O)cc1	D1 agonist 33
CC(=O)N1CCCC1c1nc2ccccc2n1Cc1cccc(Cl)c1 (configuration not stated)	D1 antag -32.5 (no result: GALK inh, Eya2 phos inh, USP2a block)
CCN(CC)c1ccc(/C=c2\sc3nnc(-c4ccccc4Cl)n3c2=O)cc1	D1 agonist 59
Cc1c(C)n(Cc2ccc(F)cc2)c2ccc(C(=O)NCCN3CCOCC3)cc12	D1 antag -30
Cc1ccccc1-n1sc2cc(F)ccc2c1=O	D1 agonist 31.6
N#C/C(=C(/O)COc1ccc(Cl)cc1)c1nc2ccccc2s1	GALK inh inconclusive
COc1ccc2c(c1)CCc1c(C(=O)Nc3c(C)nn(Cc4ccccc4Cl)c3C)noc1-2	D1 antag -40 (no result: GALK inh, Eya2 phos inh, USP2a block)
Cc1ccc(OCCN2CCN(C)CC2)c([N+](=O)[O-])c1	D1 antag -38
CCc1nn(CC(=O)N2CCN(c3cccc(C(F)(F)F)c3)CC2)c(=O)c2cccn12	D1 antag -41 (no result: GALK inh, Eya2 phos inh, USP2a block)
CC(=O)Nc1ccc(C(=O)/C=C/c2ccco2)cc1	D1 antag -77
CC(=O)N(c1ccccc1C)C1CCCC1	none
Cc1ccc2c(CC(=O)OC(C)C(=O)NCc3ccc4c(c3)OCO4)coc2c1 (configuration not stated)	D1 antag -32
O=C(COc1ccc(Oc2ccccc2)cc1)NC1CCS(=O)(=O)C1 (configuration not stated)	none (no result: GALK inh, D1 PAM, D1 agonist, D1 antag)
O=C1CCN(Cc2ccccc2)CCN1[C@H](CO)Cc1ccccc1	none (no result: GALK inh)
COc1cc(CN2CCN(C(c3ccccc3)c3ccccc3)CC2)cc(OC)c1OC	D1 antag -52 (no result: GALK inh)
O=C(c1ccc2c(c1)N(Cc1ccccc1F)C(=O)c1ccccc1S2=O)N1CCCCC1 (configuration not stated)	none (no result: GALK inh, Eya2 phos inh, USP2a block)
CCCCn1c(NCc2ccccc2NS(=O)(=O)c2ccc(C)cc2)nc2ccccc21	D1 antag -32
CC(=O)N1CCOc2cc(S(=O)(=O)NCc3ccc(C)cc3)c(Cl)cc21	none (no result: GALK inh, Eya2 phos inh, USP2a block)
CC1CN(Cc2cc(=O)n3ccsc3n2)CC(C)O1 (configuration not stated)	D1 antag -49
CC(CCc1ccccc1)NC(=O)/C=C/c1ccc(Cl)cc1 (configuration not stated)	D1 antag -86.4
